The panel holds about 83,000 compounds, 20% with a hit somewhere; the sample as a whole holds those more often.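 48-hour exposure, single concentration, 96-well plates; percent growth endpoint where 0 means no net growth. Active: below 10.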 Unmarked numbers belong to inactive results. Activity calls are given as the source filed them.

In the assay the test system is MOLT-4 leukemia. Put plainly: NCI-60 one-dose screen, 48 h (100 = growth as untreated, 0 = no growth, -100 = all killed). To be noted: 10 µM unless noted. How it is done:
Growth inhibition of the MOLT-4 human tumor cell line is measured as a screen for anti-cancer activity. Cells are grown in 96 well plates and exposed to the test compound for 48 hours. Compounds are tested at a single concentration, which is 10^-5 M for most compounds. The reported endpoint is percent growth (GI% or GIPRCNT), where numbers from 0 - 100% represent growth inhibition, and numbers from -100% - 0 represent cell death. For example, a value of 40 represents 60% growth inhibition. A value of 0 means no net growth occurred over the course of the experiment. A value of -40 indicates 40% of cells at the beginning of the experiment died by the end of the experiment. A value of -100 means all cells are dead at the end of the experiment.
NCI-60 Human Tumor Cell Lines Screen was performed using the standard one-dose NCI protocol, which is described in more detail at https://dtp.cancer.gov/discovery_development/nci-60/default.htm.
Compounds with GIPRCNT values below 10 were considered active. Activity score was based on GIPRCNT using the following formula: […]
Score is 0 for GIPRCNT values of 100 or above, 50 for GIPRCNT values of 0, and 100 for GIPRCNT values of -100.
Consider `Cc1ccc(NC(=O)c2sc3nc(C)c(Br)c(C)c3c2N)cc1`, for which the growth is 90%. As for `CN(C)CC1CCC(CN(C)C)C1=O` (stereo not given), the figure is 64.4%; as for `COc1ccc(C2=Nc3c(N)nc(N)nc3NC(c3cccc(Nc4ccnc5cc(C(F)(F)F)ccc45)c3)C2)cc1` (stereo not given), 24.3%; as for `COc1cc(-c2nc3sccn3c2-c2ccnc(NCCNS(=O)(=O)c3ccccc3)n2)ccc1F`, 24.7%. As for `OCCn1cc(-c2nc(-c3c[nH]c4ncccc34)cs2)c2cc(F)ccc21`, the figure is 54.5%; as for `CCN(CC)CC(O)COc1c(Br)c(Br)c(Br)c2c1OC(C)(C)C2` (stereo not given), 22.3%; as for `Cc1cccc(/C=C2\CN(C(=O)OC(C)(C)C)C/C(=C\c3cccc(C)c3)C2=O)c1`, 51.8%. On to `Cc1ccc2c(c1)=C/C(=C\c1cc(-c3ccccc3)oc1O)C(=O)N=2`, for which the growth is 90.6%. For the molecule `O=C(C[C@]1(O)C(=O)Nc2ccccc21)c1cccc(C(F)(F)F)c1`, the growth is 96%.

As to `Nc1n[nH]c2ccc([C@H]3[C@@H]4C5CCC(C5)[C@@H]4c4c(ccc5[nH]ncc45)N3S(=O)(=O)C3CC3)cc12` (stereo not given in full), the growth was 19%. With `CCCCCN1C(=O)/C(=c2\sc3n(c2=O)C2C(NN=3)N(CC)C(=O)N2CC)c2ccccc21` (stereo not given), the growth was 4.79% (active). In the case of `O=C(NCCNc1nccc(Nc2ccc(S(=O)(=O)Nc3ccccn3)cc2)n1)c1cccc([N+](=O)[O-])c1`, the growth was 93.8%.

Take `O=C1Nc2ccccc2/C1=C/c1nc2ccccc2c(=O)[nH]1`: the growth was 86%. As for `O=CN1N=C(c2cccc(Nc3ccnc4cc(Cl)ccc34)c2)CC1c1ccccc1` (stereo not given), the figure is 10%. For `O=[N+]([O-])c1cccc(-c2nc3cc4nc5ccccc5[nH]c4cc3n2)c1`, the growth was 92.9%. The value for `COC(CC(F)F)c1cn(S(=O)(=O)c2ccc(C)cc2)c2ccccc12` (stereo not given) was 22.3%.

Consider `CCCNC(=O)Nc1ccc2cc3ccc(NC(=O)NCCC)cc3nc2c1`, for which the growth was 84.8%. As for `O=C(Nc1ccccc1)Nc1ncnc2c1ncn2-c1ccc(Cl)cc1`, the figure is 84.2%; as for `CCOC(=O)c1cc(C(=O)c2cc(OC)c(OC)c(OC)c2)n2ncccc12`, 18.5%; as for `O=S(=O)(NCCNc1nccc(-c2c(-c3ccc(F)c(O)c3)nc3sccn23)n1)c1ccc(O)cc1`, 19.3%. The value for `Nc1c(C(=O)Nc2ccncc2)sc2nc3c(cc12)C(O)CCC3` (stereo not given) was 98%. In the case of `Cc1ccc(CNc2ccc3nc(CCC4CCCCC4)[nH]c3c2)cc1`, the growth is 19.5%. The value for `COc1ccccc1CNc1c2ccccc2nc2ccccc12` was 20.7%; that for `CCN1C(=S)N(c2ccccc2)C2C1NN=c1s/c(=C3\C(=O)N(C(C)C)c4ccccc43)c(=O)n12` (stereo not given) was 91.1%; that for `CCOC(=O)c1c2c(n3cccc(F)c13)C(=O)c1ncccc1C2=O` was 69.3%. As for `Cc1nc2sc(C(=O)Nc3cccc(Br)c3)c(N)c2cc1C(O)c1ccccc1` (stereo not given), the figure is 17.1%; as for `CCOC(=O)C1=C(C)NC(=O)NC1c1c(Cl)n(CCCl)c2ccccc12` (stereo not given), 103%. Turning to `Nc1nc(N)c(-c2ccc(Cl)c(Cl)c2)c(CBr)n1`, the growth is 61.3%. On to `O=C(Nc1nc2cc(C(=O)N3CCN(C(c4ccccc4)c4ccccc4)CC3)ccc2o1)c1ccc(NC2CCCCC2)c([N+](=O)[O-])c1`, for which the growth is 47.9%.

`CCOC(=O)c1cc(C)n(-c2ccc(C(=O)O)cc2)c1C`: the growth is 92.3%. As to `O=c1c2ccccc2n2cnc3ccc(Cl)c1c32`, the growth was 89%. As for `O=C1/C(=C/c2ccccc2O)CC/C1=C\c1ccccc1O`, the figure is 6.67% (active). Consider `COc1ccc(NC2=C(I)C(=O)c3ncccc3C2=O)cc1`, for which the growth was -31.7% (active). For the molecule `O=C1c2c(c3c4ccccc4[nH]c3c3ccc4ccccc4c23)C(=O)N1CCN1CCOCC1`, the growth was 6.38% (active). Regarding `COc1ccc2c(c1OC)CO[C@@H]2[C@H]1c2c(cc3c(c2OC)OCO3)CCN1S(=O)(=O)c1cn(C)cn1`, the growth was 27.4%. Take `CC1CCN(CCOc2ccc(CNc3ccc4nc(CCC5CCCCC5)[nH]c4c3)cc2)CC1`: the growth was 11.2%. The value for `O=C(c1ccncc1)N1N=C(c2ccc(Cl)cc2)C[C@H]1c1cn(-c2ccccc2)nc1-c1ccccc1` was 70.8%. On to `Cc1ccc(-c2nc(N3CCCNCC3)c3oc(-c4ccccc4)nc3n2)cc1`, for which the growth was -73.2% (active). Turning to `COC(=O)[C@]1(C)CCC[C@]2(C)[C@H]3C[C@H]4C(C(C)C)=C[C@]3(CC[C@H]21)[C@@H]1C(=O)CC[C@H](OCCC#N)[C@@H]14`, the growth is 48.6%.

With `Cc1ccc(-c2nc([P+](c3ccccc3)(c3ccccc3)c3ccccc3)c(S(=O)(=O)c3ccc(C)cc3)o2)cc1`, the growth is -3.24% (active).

Source of the values: PubChem BioAssay (NCI).
